The entries come from a sample that favours the strongest signals as a whole.
How the values were obtained:
Assay in all cases: glycan array binding signal (z-score within array); higher = stronger binding
Conditions in all cases: glycan notation: IUPAC condensed, linker removed
Fuc(a1-2)Gal = target: Fuc(a1-2)Gal
Procedure, shortened: (§1)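 The Consortium for Functional Glycomics database supplied 3228 glycan arrays, of which those lacking an available protein sequence were dropped. The binding signal, a within-array Z-score, was averaged across arrays of the same protein sequence and across linkers. Negative scores can be read as non-binding.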

[1] = target: Fuc(a1-2)[Gal(a1-3)]Gal(b1-4)GlcNAc
Procedure, shortened: as §1

[2] = target: Fuc(a1-2)[Gal(a1-3)]Gal(b1-4)[Fuc(a1-3)]GlcNAc
Procedure, shortened: as §1

Gal(a1-4)Gal(b1-4)GalNAc = target: Gal(a1-4)Gal(b1-4)GalNAc
Procedure, shortened: as §1

Gal(b1-2)Gal = target: Gal(b1-2)Gal
Procedure, shortened: as §1

[3] = target: Gal(b1-3)GalNAc(b1-3)Gal(a1-4)Gal(b1-4)Glc
Procedure, shortened: as §1

Gal(b1-4)Glc6S = target: Gal(b1-4)Glc6S
Procedure, shortened: as §1

[4] = target: GlcNAc(a1-3)Gal(b1-4)GlcNAc
Procedure, shortened: as §1

[5] = target: GlcNAc(b1-2)Gal(b1-3)GlcNAc
Procedure, shortened: as §1

[6] = target: GlcNAc(b1-3)[GlcNAc(b1-6)]GlcNAc
Procedure, shortened: as §1

[7] = target: GlcNAc(b1-4)Gal(b1-4)GlcNAc
Procedure, shortened: as §1

[8] = target: GlcNAc(b1-4)GlcNAc(b1-4)GlcNAc(b1-4)GlcNAc(b1-4)GlcNAc
Procedure, shortened: as §1

[9] = target: Man(a1-3)[Man(a1-6)]Man(a1-6)[Man(a1-3)]Man(b1-4)GlcNAc(b1-4)GlcNAc
Procedure, shortened: as §1

[10] = target: Neu5Ac(a2-3)Gal(b1-3)GalNAc(b1-3)Gal(a1-4)Gal(b1-4)Glc
Procedure, shortened: as §1

[11] = target: Neu5Ac(a2-3)Gal(b1-3)GlcNAc
Procedure, shortened: as §1

[12] = target: Neu5Ac(a2-3)Gal6S(b1-4)[Fuc(a1-3)]GlcNAc
Procedure, shortened: as §1

Neu5Ac(a2-6)GalNAc = target: Neu5Ac(a2-6)GalNAc
Procedure, shortened: as §1

[13] = target: Neu5Gc(a2-3)Gal(b1-3)[Fuc(a1-4)]GlcNAc
Procedure, shortened: as §1

B1: CVNH3T (Magnaporthe grisea) (protein)
chain: GSHIGPYGNYAGNFSGSSRDICLDGARLRAECRRGDGGYSTSVIDLNRYLSNDNGHFRWVSGGGGGGGTATVTVQQGDTLRDIGRRFDCDFHEIARRNNIQNEDLIYPGQVLQVPTKGGSGGGAGNFWDSARDVRLVDGGKVLEAELRYSGGWNRSRIYLDEHIGNRNGELIHC
- glycan array binding signal (z-score) (Fuc(a1-2)Gal): -0.223
- glycan array binding signal (z-score) [1]: -0.23
- glycan array binding signal (z-score) [2]: -0.226
- glycan array binding signal (z-score) (Gal(a1-4)Gal(b1-4)GalNAc): 5.47
- glycan array binding signal (z-score) (Gal(b1-2)Gal): -0.185
- glycan array binding signal (z-score) [3]: 6.38
- glycan array binding signal (z-score) (Gal(b1-4)Glc6S): -0.229
- glycan array binding signal (z-score) [4]: -0.239
- glycan array binding signal (z-score) [5]: -0.233
- glycan array binding signal (z-score) [6]: -0.222
- glycan array binding signal (z-score) [7]: -0.22
- glycan array binding signal (z-score) [8]: 5.39
- glycan array binding signal (z-score) [9]: -0.23
- glycan array binding signal (z-score) [10]: 6.23
- glycan array binding signal (z-score) [11]: -0.152
- glycan array binding signal (z-score) [12]: -0.226
- glycan array binding signal (z-score) (Neu5Ac(a2-6)GalNAc): -0.209
- glycan array binding signal (z-score) [13]: -0.175

Source: the supplement of paper PMC8728848
